Assays:
Conditions in all cases: concentration: 1 μM, replicates: in singlicate; n = 1
MARK3 = test system: MARK3
MARK4 = test system: MARK4
MAST1 = test system: MAST1
MEK1 = test system: T1, MEK1
T1 construct: gene MAP2K1

MEK2 = test system: T2, MEK2
T2 construct: gene MAP2K2

MEK3 = test system: T3, MEK3
T3 construct: gene MAP2K3

MEK4 = test system: T4, MEK4
T4 construct: gene MAP2K4

MEK5 = test system: T5, MEK5
T5 construct: gene MAP2K5

MEK6 = test system: T6, MEK6
T6 construct: gene MAP2K6

MELK = test system: MELK
MERTK = test system: MERTK
MET = test system: MET
MINK = test system: T7, MINK
T7 construct: gene MINK1

MKK7 = test system: MKK7
MKNK1 = test system: MKNK1
MKNK2 = test system: MKNK2
MLCK = test system: T8, MLCK
T8 construct: gene MYLK3

MLK1 = test system: T9, MLK1
T9 construct: gene MAP3K9

MLK2 = test system: MLK2
MLK3 = test system: MLK3
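Note: KINOMEscan kinase panel screen.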

## CCc1nc(-c2cccc(N(C)S(=O)(=O)c3ccccc3)c2)c(-c2ccnc(Nc3ccc(N4CCN(C(C)=O)CC4)nc3)n2)s1 [GSK1645895]
MARK3
  %Inh: 0%
MARK4
  %Inh: 0%
MAST1
  %Inh: 0%
MEK1
  %Inh: 0%
MEK2
  %Inh: 3%
MEK3
  %Inh: 3%
MEK4
  %Inh: 0%
MEK5
  %Inh: 99.9%
MEK6
  %Inh: 24%
MELK
  %Inh: 0%
MERTK
  %Inh: 11%
MET
  %Inh: 0%
MINK
  %Inh: 18%
MKK7
  %Inh: 0%
MKNK1
  %Inh: 0%
MKNK2
  %Inh: 6%
MLCK
  %Inh: 0%
MLK1
  %Inh: 0%
MLK2
  %Inh: 0%
MLK3
  %Inh: 0%

## Nc1nc(-c2ccc3c(N)n[nH]c3c2)cc(N2CCCCC2)n1 [GSK2228768]
MARK3
  %Inh: 0%
MARK4
  %Inh: 0%
MAST1
  %Inh: 0%
MEK1
  %Inh: 0%
MEK2
  %Inh: 0%
MEK3
  %Inh: 2%
MEK4
  %Inh: 0%
MEK5
  %Inh: 8%
MEK6
  %Inh: 0%
MELK
  %Inh: 0%
MERTK
  %Inh: 0%
MET
  %Inh: 0%
MINK
  %Inh: 0%
MKK7
  %Inh: 0%
MKNK1
  %Inh: 0%
MKNK2
  %Inh: 23%
MLCK
  %Inh: 0%
MLK1
  %Inh: 0%
MLK2
  %Inh: 0%
MLK3
  %Inh: 0%

## O=C(c1ccc(-c2cc(-c3c[nH]nc3-c3ccccn3)ccn2)cc1)N1CCCC1 [GW792479]
MARK3
  %Inh: 0%
MARK4
  %Inh: 15%
MAST1
  %Inh: 12%
MEK1
  %Inh: 14%
MEK2
  %Inh: 30%
MEK3
  %Inh: 20%
MEK4
  %Inh: 0%
MEK5
  %Inh: 30%
MEK6
  %Inh: 0%
MELK
  %Inh: 0%
MERTK
  %Inh: 0%
MET
  %Inh: 23%
MINK
  %Inh: 30%
MKK7
  %Inh: 0%
MKNK1
  %Inh: 0%
MKNK2
  %Inh: 0%
MLCK
  %Inh: 0%
MLK1
  %Inh: 14%
MLK2
  %Inh: 14%
MLK3
  %Inh: 3%

## O=C(Nc1n[nH]c2nc(-c3ccco3)c(Br)cc12)c1ccc(CN2CCCC2)cc1.O=C(O)[C@H](O)[C@@H](O)C(=O)O [SB-742352]
MARK3
  %Inh: 0%
MARK4
  %Inh: 2%
MAST1
  %Inh: 6%
MEK1
  %Inh: 0%
MEK2
  %Inh: 0%
MEK3
  %Inh: 0%
MEK4
  %Inh: 0%
MEK5
  %Inh: 83%
MEK6
  %Inh: 0%
MELK
  %Inh: 3%
MERTK
  %Inh: 22%
MET
  %Inh: 0%
MINK
  %Inh: 0%
MKK7
  %Inh: 0%
MKNK1
  %Inh: 0%
MKNK2
  %Inh: 0%
MLCK
  %Inh: 69%
MLK1
  %Inh: 0%
MLK2
  %Inh: 0%
MLK3
  %Inh: 10%

## N#Cc1ccc(Oc2ccc(Nc3ncnc4cc[nH]c34)cc2Cl)cc1
MARK3
  %Inh: 0%
MARK4
  %Inh: 0%
MAST1
  %Inh: 38%
MEK1
  %Inh: 22%
MEK2
  %Inh: 39%
MEK3
  %Inh: 37%
MEK4
  %Inh: 0%
MEK5
  %Inh: 44%
MEK6
  %Inh: 19%
MELK
  %Inh: 25%
MERTK
  %Inh: 0%
MET
  %Inh: 11%
MINK
  %Inh: 31%
MKK7
  %Inh: 0%
MKNK1
  %Inh: 0%
MKNK2
  %Inh: 20%
MLCK
  %Inh: 8%
MLK1
  %Inh: 0%
MLK2
  %Inh: 0%
MLK3
  %Inh: 0%

## Cl.c1ccc(Cn2ccc3cc(Nc4ncnc5ccccc45)ccc32)cc1 [GW275568]
MARK3
  %Inh: 1%
MARK4
  %Inh: 30%
MAST1
  %Inh: 0%
MEK1
  %Inh: 14%
MEK2
  %Inh: 6%
MEK3
  %Inh: 11%
MEK4
  %Inh: 19%
MEK5
  %Inh: 84%
MEK6
  %Inh: 5%
MELK
  %Inh: 9%
MERTK
  %Inh: 0%
MET
  %Inh: 2%
MINK
  %Inh: 12%
MKK7
  %Inh: 7%
MKNK1
  %Inh: 6%
MKNK2
  %Inh: 12%
MLCK
  %Inh: 0%
MLK1
  %Inh: 0%
MLK2
  %Inh: 0%
MLK3
  %Inh: 13%

## Nc1nc(-c2ccccn2)c(-c2ccnc3ccccc23)s1 [GW548057]
MARK3
  %Inh: 4%
MARK4
  %Inh: 0%
MAST1
  %Inh: 9%
MEK1
  %Inh: 8%
MEK2
  %Inh: 12%
MEK3
  %Inh: 2%
MEK4
  %Inh: 12%
MEK5
  %Inh: 32%
MEK6
  %Inh: 10%
MELK
  %Inh: 26%
MERTK
  %Inh: 2%
MET
  %Inh: 0%
MINK
  %Inh: 56%
MKK7
  %Inh: 14%
MKNK1
  %Inh: 1%
MKNK2
  %Inh: 0%
MLCK
  %Inh: 0%
MLK1
  %Inh: 0%
MLK2
  %Inh: 0%
MLK3
  %Inh: 0%

## CS(=O)(=O)CCNCc1ccc(-c2ccc3ncnc(Nc4ccc(OCc5ccccc5)c(Cl)c4)c3c2)o1.Cl [GW574783]
MARK3
  %Inh: 3%
MARK4
  %Inh: 9%
MAST1
  %Inh: 23%
MEK1
  %Inh: 10%
MEK2
  %Inh: 0%
MEK3
  %Inh: 3%
MEK4
  %Inh: 15%
MEK5
  %Inh: 85%
MEK6
  %Inh: 0%
MELK
  %Inh: 23%
MERTK
  %Inh: 5%
MET
  %Inh: 0%
MINK
  %Inh: 0%
MKK7
  %Inh: 71%
MKNK1
  %Inh: 26%
MKNK2
  %Inh: 0%
MLCK
  %Inh: 0%
MLK1
  %Inh: 0%
MLK2
  %Inh: 31%
MLK3
  %Inh: 10%

## Fc1cccc(COc2ccc(Nc3ncnc4nn5ccccc5c34)cc2Cl)c1 [GW689066]
MARK3
  %Inh: 0%
MARK4
  %Inh: 0%
MAST1
  %Inh: 23%
MEK1
  %Inh: 0%
MEK2
  %Inh: 0%
MEK3
  %Inh: 0%
MEK4
  %Inh: 8%
MEK5
  %Inh: 45%
MEK6
  %Inh: 0%
MELK
  %Inh: 5%
MERTK
  %Inh: 6%
MET
  %Inh: 0%
MINK
  %Inh: 0%
MKK7
  %Inh: 0%
MKNK1
  %Inh: 4%
MKNK2
  %Inh: 0%
MLCK
  %Inh: 4%
MLK1
  %Inh: 0%
MLK2
  %Inh: 0%
MLK3
  %Inh: 0%

## CN1c2ccc(-c3ccc(C(=O)NCCO)cc3)cc2-c2[nH]ncc2S1(=O)=O
MARK3
  %Inh: 0%
MARK4
  %Inh: 35%
MAST1
  %Inh: 0%
MEK1
  %Inh: 0%
MEK2
  %Inh: 27%
MEK3
  %Inh: 25%
MEK4
  %Inh: 0%
MEK5
  %Inh: 68%
MEK6
  %Inh: 1%
MELK
  %Inh: 32%
MERTK
  %Inh: 0%
MET
  %Inh: 2%
MINK
  %Inh: 46%
MKK7
  %Inh: 0%
MKNK1
  %Inh: 0%
MKNK2
  %Inh: 0%
MLCK
  %Inh: 0%
MLK1
  %Inh: 29%
MLK2
  %Inh: 27%
MLK3
  %Inh: 18%

## CCn1c(-c2ccncc2)nc2cnccc21 [SB-735216]
MARK3
  %Inh: 96.1%
MARK4
  %Inh: 8%
MAST1
  %Inh: 37%
MEK1
  %Inh: 5%
MEK2
  %Inh: 11%
MEK3
  %Inh: 34%
MEK4
  %Inh: 7%
MEK5
  %Inh: 25%
MEK6
  %Inh: 0%
MELK
  %Inh: 0%
MERTK
  %Inh: 0%
MET
  %Inh: 1%
MINK
  %Inh: 19%
MKK7
  %Inh: 5%
MKNK1
  %Inh: 5%
MKNK2
  %Inh: 33%
MLCK
  %Inh: 0%
MLK1
  %Inh: 8%
MLK2
  %Inh: 0%
MLK3
  %Inh: 0%
